According to PubChem BioAssay (Tox21):
“And” between values parts separate entries of the source, which are not always exact repeats. Equal values may be shown once. Inconclusive results are not listed. Where a call stands in place of a potency, no number is given. More than one record can exist for a structure, and the calls need not agree. The source made the active and inactive calls. Unless noted, the call rests on the fitted dose curve; in most records, active means well fitted curve in the direction sought with a large enough effect in the repeat runs; inconclusive means weak or mixed curves; inactive means no such curve, though single readings can be large; an effect the other way counts as inactive or inconclusive. Residues, ends and D or L forms follow the SMILES beside them.

Tests used:
[1] = qHTS assay to identify small molecule antagonists of the thyroid receptor (TR) signaling pathway (AID 743065); further: nearly all actives have a fitted effect of over 55% in size; further: potency means the concentration at half of the fitted maximal effect
Outline: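 Antagonism measured as loss of luciferase signal in GH3 cells stably carrying a TRE-luciferase reporter, co-treated with compound and T3 (1 nM final) for 23.5 h at 37 C. Viability was read in the same well by CellTiter-Fluor.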

[2] = tested on: thyroid hormone receptor (rat, GH3 cells); assay: qHTS assay to identify small molecule agonists of the thyroid receptor (TR) signaling pathway (AID 743066; calls by dose curve; further: potency means the concentration at half of the fitted maximal effect)
[3] = biological target: Estrogen receptor (Homo sapiens) (UniProt P03372); assay: qHTS assay to identify small molecule antagonists of the estrogen receptor alpha (ER-alpha) signaling pathway (AID 743069; active means well fitted curve in the direction sought with a large enough effect in the signal ratio in the repeat runs, not every such curve was filed as active; the % refers to the signal ratio)
Chain of Estrogen receptor (Homo sapiens) (P03372 whole entry, looked up): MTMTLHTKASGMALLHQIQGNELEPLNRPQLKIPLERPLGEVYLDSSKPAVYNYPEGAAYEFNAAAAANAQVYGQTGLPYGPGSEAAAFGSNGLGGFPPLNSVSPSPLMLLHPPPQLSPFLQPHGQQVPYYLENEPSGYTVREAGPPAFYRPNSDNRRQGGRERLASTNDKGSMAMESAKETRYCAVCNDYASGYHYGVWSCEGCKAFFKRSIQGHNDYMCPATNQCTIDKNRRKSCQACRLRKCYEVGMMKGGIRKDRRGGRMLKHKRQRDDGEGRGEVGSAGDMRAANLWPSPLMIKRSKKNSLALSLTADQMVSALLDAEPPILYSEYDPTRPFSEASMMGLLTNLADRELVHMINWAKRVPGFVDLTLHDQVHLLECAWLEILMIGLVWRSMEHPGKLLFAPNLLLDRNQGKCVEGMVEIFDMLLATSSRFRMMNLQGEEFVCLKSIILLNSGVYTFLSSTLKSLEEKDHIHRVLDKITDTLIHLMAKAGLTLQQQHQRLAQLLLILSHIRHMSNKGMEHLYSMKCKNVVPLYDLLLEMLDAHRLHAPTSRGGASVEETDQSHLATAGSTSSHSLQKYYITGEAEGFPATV
Outline: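 Fluorescence intensity from a beta-lactamase FRET substrate served as the read-out. Cells: HEK293 with stably integrated ER-alpha-UAS-bla reporter. Agonist 17beta-estradiol was co-added with compounds; incubation 18 hr at 37C, substrate 2 hr at room temperature.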

[4] = qHTS assay to identify small molecule antagonists of the estrogen receptor alpha (ER-alpha) signaling pathway - cell viability counter screen (AID 743074; calls by dose curve; further: nearly all actives have a fitted effect of over 45% in size)
[5] = biological target: Estrogen receptor (Homo sapiens) (UniProt P03372); assay: qHTS assay to identify small molecule agonists of the estrogen receptor alpha (ER-alpha) signaling pathway (AID 743075; calls by dose curve)
[6] = biological target: Estrogen receptor (Homo sapiens) (UniProt P03372); assay: qHTS assay to identify small molecule agonists of the estrogen receptor alpha (ER-alpha) signaling pathway using the BG1 cell line (AID 743079); further: nearly all actives have a fitted effect of over 20% in size; further: potency means the concentration at half of the fitted maximal effect
[7] = qHTS assay to identify small molecule antagonists of the estrogen receptor alpha (ER-alpha) signaling pathway using the BG1 cell line (AID 743080; calls by dose curve;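 further: BG1 cells stimulated with 17beta-estradiol alongside compound; series mostly up to about 70 µM; nearly all actives have a fitted effect of over 25% in size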)
Outline: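 Luciferase inhibition measured with ONE-Glo after 30 min at RT in BG1Luc4E2 cells given test compounds and 17beta-estradiol for 21.5 h at 37 C; CellTiter-Fluor viability read in the same wells beforehand.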

[8] = qHTS assay to identify small molecule antagonists of the estrogen receptor alpha (ER-alpha) signaling pathway using the BG1 cell line - cell viability counter screen (AID 743081);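 further: compound given together with 17beta-estradiol as the ER stimulus; nearly all actives have a fitted effect of over 45% in size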; further: potency means the concentration at half of the fitted maximal effect
Aromatase (Homo sapiens) = Aromatase (Homo sapiens) (UniProt P11511); assay: qHTS assay to identify aromatase inhibitors (AID 743083); further: series mostly up to about 70 µM; nearly all actives have a fitted effect of over 55% in size
Chain of Aromatase (Homo sapiens) (P11511 whole entry, looked up): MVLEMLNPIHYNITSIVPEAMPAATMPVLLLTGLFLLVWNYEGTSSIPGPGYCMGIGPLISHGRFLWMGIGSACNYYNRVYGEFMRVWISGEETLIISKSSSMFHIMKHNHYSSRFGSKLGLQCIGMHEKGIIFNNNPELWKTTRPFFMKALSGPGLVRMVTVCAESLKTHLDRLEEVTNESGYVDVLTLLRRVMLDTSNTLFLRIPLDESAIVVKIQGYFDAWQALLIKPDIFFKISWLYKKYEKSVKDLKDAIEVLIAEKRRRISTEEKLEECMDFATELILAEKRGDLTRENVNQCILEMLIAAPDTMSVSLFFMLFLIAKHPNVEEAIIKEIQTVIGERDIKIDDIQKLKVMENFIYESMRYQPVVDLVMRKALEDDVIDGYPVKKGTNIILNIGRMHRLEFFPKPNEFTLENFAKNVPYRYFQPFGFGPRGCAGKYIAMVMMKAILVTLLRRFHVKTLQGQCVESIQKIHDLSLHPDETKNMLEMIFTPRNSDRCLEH

[9] = qHTS assay to identify aromatase inhibitors - cell viability counter screen (AID 743084);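 further: cells stimulated with testosterone during compound exposure; nearly all actives have a fitted effect of over 55% in size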; further: potency means the concentration at half of the fitted maximal effect
[10] = biological target: Aryl hydrocarbon receptor (Homo sapiens) (UniProt P35869); assay: qHTS assay to identify small molecule that activate the aryl hydrocarbon receptor (AhR) signaling pathway (AID 743085); further: nearly all actives have a fitted effect of over 15% in size; further: potency means the concentration at half of the fitted maximal effect;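 on activation: HG2L7.5c1 human HepG2 liver cells with stably integrated DRE-driven firefly reporter; series mostly up to about 70 µM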
Chain of Aryl hydrocarbon receptor (Homo sapiens) (P35869 whole entry, looked up): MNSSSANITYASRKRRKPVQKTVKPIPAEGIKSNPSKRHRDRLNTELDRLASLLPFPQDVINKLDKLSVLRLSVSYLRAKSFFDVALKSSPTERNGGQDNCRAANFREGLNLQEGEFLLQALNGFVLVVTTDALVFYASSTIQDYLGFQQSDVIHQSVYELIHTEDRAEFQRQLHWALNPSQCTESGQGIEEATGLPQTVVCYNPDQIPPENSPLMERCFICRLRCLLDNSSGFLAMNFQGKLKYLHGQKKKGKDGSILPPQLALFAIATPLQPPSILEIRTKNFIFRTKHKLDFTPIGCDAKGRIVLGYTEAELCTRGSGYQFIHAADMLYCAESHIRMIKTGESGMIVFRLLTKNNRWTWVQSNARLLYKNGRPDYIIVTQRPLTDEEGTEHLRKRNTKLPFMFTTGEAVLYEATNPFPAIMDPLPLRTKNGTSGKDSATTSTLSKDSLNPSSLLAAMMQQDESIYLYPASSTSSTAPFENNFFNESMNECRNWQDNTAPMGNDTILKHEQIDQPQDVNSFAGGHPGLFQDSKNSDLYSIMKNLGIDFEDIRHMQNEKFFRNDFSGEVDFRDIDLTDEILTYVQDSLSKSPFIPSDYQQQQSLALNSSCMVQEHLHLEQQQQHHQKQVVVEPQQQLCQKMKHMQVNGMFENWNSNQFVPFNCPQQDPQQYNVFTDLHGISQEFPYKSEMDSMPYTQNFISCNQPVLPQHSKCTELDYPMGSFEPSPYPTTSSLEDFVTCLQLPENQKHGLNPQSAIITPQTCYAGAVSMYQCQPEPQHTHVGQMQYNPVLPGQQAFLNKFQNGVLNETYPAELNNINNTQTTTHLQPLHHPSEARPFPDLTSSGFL
Outline: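 HepG2 cells (HG2L7.5c1) stably carrying a firefly luciferase reporter driven by 20 dioxin responsive elements were exposed to compound for 24 h at 37C after a 5 h settling period; luminescence rise (ONE-Glo) indicated activation.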

[11] = qHTS assay to identify small molecule that activate the aryl hydrocarbon receptor (AhR) signaling pathway - cell viability counter screen (AID 743086); further: nearly all actives have a fitted effect of over 45% in size; further: potency means the concentration at half of the fitted maximal effect
Outline: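 Cytotoxicity counter screen: CellTiter-Fluor signal (30 min, 37 C) in 4000 HepG2 cells/well carrying the DRE-luciferase reporter, following 24 h compound exposure at 37 C.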

[12] = biological target: Peroxisome proliferator-activated receptor gamma (Homo sapiens) (UniProt P37231); assay: qHTS assay to identify small molecule agonists of the peroxisome proliferator-activated receptor gamma (PPARg) signaling pathway (AID 743094; active means well fitted activation curve with a large enough effect in the signal ratio in the repeat runs, not every such curve was filed as active; the % refers to the signal ratio)
Chain of Peroxisome proliferator-activated receptor gamma (Homo sapiens) (P37231 whole entry, looked up): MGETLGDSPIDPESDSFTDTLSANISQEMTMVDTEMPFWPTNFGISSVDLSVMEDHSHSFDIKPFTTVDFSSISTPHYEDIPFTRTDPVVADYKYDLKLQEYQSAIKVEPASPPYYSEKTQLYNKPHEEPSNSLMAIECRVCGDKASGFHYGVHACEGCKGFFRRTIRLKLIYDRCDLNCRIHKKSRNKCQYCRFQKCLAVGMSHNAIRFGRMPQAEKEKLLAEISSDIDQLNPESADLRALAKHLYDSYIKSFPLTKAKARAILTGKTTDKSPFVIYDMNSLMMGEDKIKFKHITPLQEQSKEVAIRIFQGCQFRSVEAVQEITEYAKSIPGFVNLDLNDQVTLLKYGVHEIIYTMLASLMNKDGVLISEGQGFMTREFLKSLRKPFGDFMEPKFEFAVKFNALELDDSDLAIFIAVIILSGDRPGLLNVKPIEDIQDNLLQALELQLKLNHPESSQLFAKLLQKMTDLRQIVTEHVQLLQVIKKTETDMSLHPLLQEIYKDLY
Outline: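 Cell-based bla reporter, HEK293H background, PPARg-driven UAS. Pre-incubation 5 h, 37C, 5% CO2. Compound 17 h, 37C. Substrate 1 h RT; fluorescence.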

[13] = biological target: Peroxisome proliferator-activated receptor gamma (Homo sapiens) (UniProt P37231); assay: qHTS assay to identify small molecule antagonists of the peroxisome proliferator-activated receptor gamma (PPARg) signaling pathway (AID 743191; calls by dose curve; further: series mostly up to about 63 µM; nearly all actives have a fitted effect of over 30% in size)
Outline: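 Beta-lactamase reporter under UAS control in HEK293H PPARg-bla cells; compound treatment 17 h at 37C. Read-out: fluorescence intensity after 1 h room-temperature incubation with LiveBLAzer B/G FRET substrate.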

[14] = qHTS assay to identify small molecule antagonists of the peroxisome proliferator-activated receptor gamma (PPARg) signaling pathway - cell viability counter screen (AID 743194); further: nearly all actives have a fitted effect of over 55% in size
Outline: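 Viability was measured as CellTiter-Glo luminescence in GeneBLAzer PPARg UAS-bla HEK293H cells. These cells had been exposed 17 h at 37 C to compounds together with rosiglitazone at 50 nM final, with the beta-lactamase readout taken in the same wells.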

[15] = qHTS assay for small molecule agonists of the antioxidant response element (ARE) signaling pathway - cell viability counter screen (AID 743203; calls by dose curve; further: nearly all actives have a fitted effect of over 55% in size)
Outline: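 Measured in the same wells as the beta-lactamase ARE reporter, this read-out is CellTiter-Glo luminescence from HepG2 ARE-bla cells given compounds for 16 hrs.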

[16] = qHTS assay for small molecule activators of the heat shock response signaling pathway - cell viability counter screen (AID 743209); further: nearly all actives have a fitted effect of over 50% in size
Outline: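 Same-well multiplex: after 2.5 h room-temperature incubation with LiveBLAzer B/G substrate and fluorescence reading, CellTiter-Glo reagent was added to HSE-bla HeLa cells that had received compound for 5 h at 37 C; luminescence read after 30 min.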

[17] = qHTS assay for small molecule activators of the heat shock response signaling pathway (AID 743210; active means well fitted activation curve with a large enough effect in the signal ratio in the repeat runs, with a control signal flat, not every such curve was filed as active; the % refers to the signal ratio;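 further: HeLa cells with beta-lactamase reporter driven by heat shock elements; series mostly up to about 63 µM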)
Outline: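 Fluorescence from a cleaved B/G FRET substrate (2.5 h, room temp) reports HSE-driven beta-lactamase in HeLa cells treated 5 h at 37 C with DMSO-dissolved compounds.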

[18] = qHTS assay to identify small molecule agonists of the peroxisome proliferator-activated receptor delta (PPARd) signaling pathway - cell viability counter screen (AID 743211); further: nearly all actives have a fitted effect of over 55% in size
Outline: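 PPARd-bla HEK293H cells (UAS-beta-lactamase reporter) were treated with compounds for 17 h at 37 C. Viability was then read in the same wells by CellTiter-Glo luminescence after 30 min at room temperature.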

[19] = qHTS assay for small molecule agonists of the antioxidant response element (ARE) signaling pathway (AID 743202; active means well fitted activation curve with a large enough effect in the signal ratio in the repeat runs, not every such curve was filed as active; the % refers to the signal ratio)
Outline: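 Beta-lactamase reporter activity, read as fluorescence intensity, reflects ARE/Nrf2 pathway induction in HepG2 cells after 16 h compound exposure at 37 C; substrate loading was 2 h at room temperature.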

NC(=O)c1ccccc1O
Potency [1]: inactive | Potency [2]: inactive | Potency [3]: inactive | Potency [4]: inactive | Potency [5]: inactive | Potency [6]: inactive | Potency [7]: inactive | Potency [8]: inactive | Potency (Aromatase (Homo sapiens)): inactive | Potency [9]: inactive | Potency [10]: inactive | Potency [11]: inactive | outcome [12]: inactive | outcome [13]: inactive | outcome [14]: inactive | outcome [15]: inactive | outcome [16]: inactive | outcome [17]: inactive | outcome [18]: inactive

NC(N)=NC(=O)c1nc(Cl)c(N)nc1N
Potency [1]: 21.1 µM (active) and 54.8 µM (active) | Potency [2]: inactive | Potency [3]: inactive | Potency [4]: inactive | Potency [5]: inactive | Potency [6]: inactive | Potency [7]: inactive | Potency [8]: inactive | Potency (Aromatase (Homo sapiens)): inactive | Potency [9]: inactive | Potency [10]: inactive | Potency [11]: inactive | outcome [12]: inactive | outcome [13]: inactive | outcome [14]: inactive | outcome [15]: inactive | outcome [16]: inactive | outcome [17]: inactive | outcome [18]: inactive

Cc1noc(NS(=O)(=O)c2ccc(N)cc2)c1C
Potency [1]: inactive | Potency [2]: inactive | Potency [3]: inactive | Potency [4]: inactive | Potency [5]: inactive | Potency [6]: 29.8 µM (active) and inactive | Potency [7]: inactive | Potency [8]: inactive | Potency (Aromatase (Homo sapiens)): inactive | Potency [9]: inactive | Potency [10]: inactive | Potency [11]: inactive | outcome [12]: inactive | outcome [13]: inactive | outcome [14]: inactive | Potency [19]: inactive | outcome [15]: inactive | outcome [16]: inactive | outcome [17]: inactive | outcome [18]: inactive

Cc1ccc(C)c(OCCCC(C)(C)C(=O)O)c1
Potency [1]: inactive | Potency [2]: inactive | Potency [3]: inactive | Potency [4]: inactive | Potency [5]: inactive | Potency [6]: inactive | Potency [7]: inactive | Potency [8]: inactive | Potency (Aromatase (Homo sapiens)): inactive | Potency [9]: inactive | Potency [10]: inactive and 48.9 µM (active) | Potency [11]: inactive | outcome [14]: inactive | outcome [15]: inactive | outcome [16]: inactive | outcome [17]: inactive | outcome [18]: inactive

O=C(O)CCCCC(=O)O
Potency [1]: inactive | Potency [2]: inactive | Potency [3]: inactive | Potency [4]: inactive | Potency [5]: inactive | Potency [6]: inactive | Potency [7]: inactive | Potency [8]: inactive | Potency (Aromatase (Homo sapiens)): inactive | Potency [9]: inactive | Potency [10]: inactive | Potency [11]: inactive | outcome [12]: inactive | outcome [14]: inactive | outcome [15]: inactive | outcome [16]: inactive | outcome [18]: inactive

OC(Cn1cncn1)(Cn1cncn1)c1ccc(F)cc1F
Potency [1]: inactive | Potency [2]: inactive | Potency [3]: inactive | Potency [4]: inactive | Potency [5]: inactive | Potency [6]: inactive | Potency [7]: inactive | Potency [8]: inactive | Potency [9]: inactive | Potency [11]: inactive | outcome [12]: inactive | outcome [13]: inactive | outcome [14]: inactive | outcome [15]: inactive | outcome [16]: inactive | outcome [18]: inactive

Nc1ccc(S(=O)(=O)c2ccc(N)cc2)cc1
Potency [1]: inactive | Potency [2]: inactive | Potency [3]: inactive | Potency [4]: inactive | Potency [5]: inactive | Potency [6]: inactive | Potency [7]: inactive | Potency [8]: inactive | Potency (Aromatase (Homo sapiens)): inactive | Potency [9]: inactive | Potency [10]: inactive | Potency [11]: inactive | outcome [12]: inactive | outcome [13]: inactive | outcome [14]: inactive | outcome [15]: inactive | outcome [16]: inactive | outcome [17]: inactive | outcome [18]: inactive

CCCCC(CC)COC(=O)/C=C/c1ccc(OC)cc1 (stereo not drawn)
Potency [1]: inactive | Potency [2]: inactive | Potency [3]: inactive | Potency [4]: inactive | Potency [5]: inactive | Potency [6]: inactive | Potency [7]: inactive | Potency [8]: inactive | Potency (Aromatase (Homo sapiens)): inactive | Potency [9]: inactive | Potency [10]: inactive | Potency [11]: inactive | outcome [12]: inactive | outcome [13]: inactive | outcome [14]: inactive | outcome [15]: inactive | outcome [16]: inactive | outcome [17]: inactive | outcome [18]: inactive

Cn1cc[nH]c1=S
Potency [1]: inactive | Potency [2]: inactive | Potency [3]: inactive | Potency [4]: inactive | Potency [5]: inactive | Potency [6]: inactive | Potency [7]: inactive | Potency [8]: inactive | Potency (Aromatase (Homo sapiens)): inactive | Potency [9]: inactive | Potency [11]: inactive | outcome [12]: inactive | outcome [13]: inactive | outcome [14]: inactive | Potency [19]: inactive | outcome [15]: inactive | outcome [16]: inactive | outcome [17]: inactive | outcome [18]: inactive

O=C(O)CCC(=O)O
Potency [1]: inactive | Potency [2]: inactive | Potency [3]: inactive | Potency [4]: inactive | Potency [5]: inactive | Potency [6]: inactive | Potency [7]: inactive | Potency [8]: inactive | Potency (Aromatase (Homo sapiens)): inactive | Potency [9]: inactive | Potency [10]: inactive | Potency [11]: inactive | outcome [12]: inactive | outcome [13]: inactive | outcome [14]: inactive | Potency [19]: inactive | outcome [15]: inactive | outcome [16]: inactive | outcome [17]: inactive | outcome [18]: inactive

Cn1c(=O)c2[nH]cnc2n(C)c1=O
Potency [1]: inactive | Potency [2]: inactive and 30.6 µM (active) | Potency [3]: inactive | Potency [4]: inactive | Potency [5]: inactive | Potency [6]: inactive | Potency [7]: inactive | Potency [8]: inactive | Potency (Aromatase (Homo sapiens)): inactive | Potency [9]: inactive | Potency [10]: inactive | Potency [11]: inactive | outcome [12]: inactive | outcome [14]: inactive | outcome [15]: inactive | outcome [16]: inactive | outcome [17]: inactive | outcome [18]: inactive

CC(=O)Nc1nnc(S(N)(=O)=O)s1
Potency [1]: inactive | Potency [2]: inactive | Potency [3]: inactive | Potency [4]: inactive | Potency [5]: inactive | Potency [6]: inactive | Potency [7]: inactive | Potency [8]: inactive | Potency (Aromatase (Homo sapiens)): inactive | Potency [9]: inactive | Potency [10]: inactive | Potency [11]: inactive | outcome [12]: inactive | outcome [13]: inactive | outcome [14]: inactive | Potency [19]: inactive | outcome [15]: inactive | outcome [16]: inactive | outcome [17]: inactive | outcome [18]: inactive

O=C(O)c1[nH]n(-c2ccc(S(=O)(=O)O)cc2)c(=O)c1N=Nc1ccc(S(=O)(=O)O)cc1
Potency [1]: inactive | Potency [2]: inactive | Potency [3]: inactive | Potency [4]: inactive | Potency [5]: inactive | Potency [6]: inactive | Potency [7]: inactive | Potency [8]: inactive and 54.6 µM (active) and 64.1 µM (active) | Potency (Aromatase (Homo sapiens)): inactive | Potency [9]: 30.7 µM (active) and 57.1 µM (active) | Potency [10]: inactive | Potency [11]: 30.7 µM (active) and 22.7 µM (active) | outcome [12]: inactive | outcome [13]: inactive | outcome [14]: inactive | Potency [19]: inactive | outcome [15]: inactive | outcome [16]: inactive | outcome [17]: inactive | outcome [18]: inactive

COC(=O)[C@H](Cc1ccccc1)NC(=O)[C@@H](N)CC(=O)O (H-Asp-Phe-OMe)
Potency [1]: inactive | Potency [2]: inactive | Potency [3]: inactive | Potency [4]: inactive | Potency [5]: inactive | Potency [6]: inactive | Potency [7]: inactive | Potency [8]: inactive | Potency (Aromatase (Homo sapiens)): inactive | Potency [9]: inactive | Potency [10]: inactive | Potency [11]: inactive | outcome [12]: inactive | outcome [13]: inactive | outcome [14]: inactive | Potency [19]: inactive | outcome [15]: inactive | outcome [16]: inactive | outcome [17]: inactive | outcome [18]: inactive
